25 compounds from PubChem BioAssay (Tox21) can be followed below.

Each structure is given as a SMILES string. Several values for one entry are separate records, joined by “and”; a condition that tells them apart may be missing. Equal entries are not always repeated. Results filed as inconclusive are left out. The source holds several records for some structures; these can differ, active in one and inactive in another. Activity calls are given as the source filed them. Unless noted, calls come from the whole dose curve; as a rule, active = well fitted curve in the direction sought with a large enough effect in the repeat runs; inconclusive = weak or mixed curves; inactive = no such curve, though single readings can be large; an effect the other way counts as inactive or inconclusive.

A short description of assay [1]: qHTS assay to identify small molecule antagonists of the glucocorticoid receptor (GR) signaling pathway - cell viability counter screen (AID 720693). Note: nearly all actives have a fitted effect of over 55% in size. Note: potency is the fitted concentration of half-maximal effect. For orientation: qHTS replaces the single test concentration by a dilution series.
Assay [2] is described as follows: qHTS assay for identifying genotoxic compounds that show differential cytotoxicity against isogenic chicken DT40 cell lines with known DNA damage response pathways - wild type cell line (AID 743012). Note: nearly all actives have a fitted effect of over 60% in size. Note: potency is the fitted concentration of half-maximal effect. The essentials: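 Cytotoxicity in repair-proficient parental chicken DT40 cells serves as the comparator for Rad54/Ku70- and Rev3-deficient lines. Cells were exposed to compounds for 40 h at 37 C/5% CO2, and ATP-based luminescence (CellTiter-Glo) measured viability.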

Assay [3] can be described thus: qHTS assay for identifying genotoxic compounds that show differential cytotoxicity against isogenic chicken DT40 cell lines with known DNA damage response pathways - Rev3 mutant cell line (AID 743014). Note: nearly all actives have a fitted effect of over 55% in size. Note: potency is the fitted concentration of half-maximal effect.
Assay [4] in a line: qHTS assay for identifying genotoxic compounds that show differential cytotoxicity against isogenic chicken DT40 cell lines with known DNA damage response pathways - Rad54/Ku70 mutant cell line (AID 743015). Note: nearly all actives have a fitted effect of over 60% in size. Note: potency is the fitted concentration of half-maximal effect.
A short description of assay [5]: qHTS assay to identify small molecule antagonists of the androgen receptor (AR) signaling pathway - cell viability counter screen (AID 743033; note: nearly all actives have a fitted effect of over 45% in size; note: potency is the fitted concentration of half-maximal effect).
The nature of assay [6]: qHTS assay to identify small molecule antagonists of the androgen receptor (AR) signaling pathway using the MDA cell line - cell viability counter screen (AID 743041; note: nearly all actives have a fitted effect of over 45% in size; note: potency is the fitted concentration of half-maximal effect). The method, boiled down: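 Cytotoxicity counter screen: MDA-kb2 AR-luc cells, compound + R1881, 16 h, 37C, 0% CO2; CellTiter-Fluor added at 15.5 h, fluorescence read after 30 min.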
Assay [7] addresses Androgen receptor (Homo sapiens) (UniProt P10275). Briefly: qHTS assay to identify small molecule antagonists of the androgen receptor (AR) signaling pathway (AID 743035; active = well fitted inhibition curve with a large enough effect in the signal ratio in the repeat runs, not every such curve was filed as active; the % refers to the signal ratio; note: potency is the fitted concentration of half-maximal effect). The essentials:
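Steps: seed AR-UAS-bla GripTite HEK293 cells, incubate 4 h at 37C; pin in test compound, then add agonist R1881; incubate 16 h at 37C; add LiveBLAzer B/G FRET substrate, 2 h at room temperature; read fluorescence.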

Assay [8] shares this target. Briefly: qHTS assay to identify small molecule agonists of the androgen receptor (AR) signaling pathway (AID 743036; active = well fitted activation curve with a large enough effect in the signal ratio in the repeat runs, with a control signal flat, not every such curve was filed as active; the % refers to the signal ratio; note: % is set by controls: 0 for no effect and ±100 for the full control effect). The method, boiled down: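 Agonist activity was scored by beta-lactamase reporter fluorescence in stably transfected HEK293 cells exposed to compounds for 16 h at 37C and 5% CO2. Substrate loading took 2 h at room temperature.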
The target is the same in assay [9]. Briefly: qHTS assay to identify small molecule agonists of the androgen receptor (AR) signaling pathway using the MDA cell line (AID 743040; note: % is set by controls: 0 for no effect and ±100 for the full control effect; nearly all actives have a fitted effect of over 20% in size). Particulars: MDA-kb2 AR-luc cells, MMTV luciferase, 16 h; at 70.3 µM (top of the series); stronger effect = higher value. The essentials: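 Luciferase read-out, ONE-Glo, 30 min RT. Cells: MDA-kb2 AR-luc, MMTV promoter with AR and GR response elements. Compound exposure 16 h, 37C, 0% CO2, after 5 h pre-incubation. qHTS agonist mode.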

The target is the same in assay [10]. In words: qHTS assay to identify small molecule antagonists of the androgen receptor (AR) signaling pathway using the MDA cell line (AID 743042; note: potency is the fitted concentration of half-maximal effect; nearly all actives have a fitted effect of over 55% in size). The essentials:
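MDA-kb2 breast carcinoma cells carrying MMTV-luciferase (AR/GR responsive) were co-treated with compounds and the agonist R1881 for 16 h at 37C. Inhibition read as ONE-Glo luminescence; CellTiter-Fluor fluorescence measured in parallel for cytotoxicity.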

Androgen receptor (Homo sapiens), sequence (P10275 whole entry, looked up): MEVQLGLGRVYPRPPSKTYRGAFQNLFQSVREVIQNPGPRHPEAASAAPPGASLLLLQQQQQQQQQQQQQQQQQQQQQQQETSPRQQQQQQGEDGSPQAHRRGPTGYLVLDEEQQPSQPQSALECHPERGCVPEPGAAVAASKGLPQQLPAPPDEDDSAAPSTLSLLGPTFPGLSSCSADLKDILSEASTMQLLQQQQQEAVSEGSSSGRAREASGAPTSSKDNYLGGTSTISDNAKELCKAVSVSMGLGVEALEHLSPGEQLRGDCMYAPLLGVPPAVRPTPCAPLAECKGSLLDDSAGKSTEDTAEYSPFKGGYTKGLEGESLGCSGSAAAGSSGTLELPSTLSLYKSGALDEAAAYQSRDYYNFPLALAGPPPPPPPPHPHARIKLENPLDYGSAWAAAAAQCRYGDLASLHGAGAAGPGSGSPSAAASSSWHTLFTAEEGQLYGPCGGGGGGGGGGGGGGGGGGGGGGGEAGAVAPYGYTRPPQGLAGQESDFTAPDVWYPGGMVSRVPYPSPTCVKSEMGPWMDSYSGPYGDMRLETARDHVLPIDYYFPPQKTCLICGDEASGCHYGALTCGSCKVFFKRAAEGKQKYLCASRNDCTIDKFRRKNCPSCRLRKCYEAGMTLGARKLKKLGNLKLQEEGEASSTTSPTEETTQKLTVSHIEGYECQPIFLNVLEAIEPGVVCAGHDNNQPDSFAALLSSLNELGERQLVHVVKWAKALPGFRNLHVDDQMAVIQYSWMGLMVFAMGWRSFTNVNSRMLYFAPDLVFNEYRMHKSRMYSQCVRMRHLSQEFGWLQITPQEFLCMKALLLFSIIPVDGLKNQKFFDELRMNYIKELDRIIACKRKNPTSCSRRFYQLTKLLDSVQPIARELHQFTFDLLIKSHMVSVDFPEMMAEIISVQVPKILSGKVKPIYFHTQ

`CCNCC`: the Potency result in assay [1], in [2], in assay [3], in assay [4], in [5] and in [6] was “inactive” each time.
Take `ClC(Cl)(Cl)Br`: the Potency entry in [1], in assay [2], in [3], in [4], in assay [5] and in assay [6] was “inactive” each time.
Regarding `CC1(C)Cc2cccc(O)c2O1`, the Potency entry in assay [1], in [2], in assay [3], in assay [4], in assay [5] and in assay [6] was “inactive” throughout.
As for `Nc1ccc2ccccc2c1`, the Potency entry in assay [1], in assay [2], in [4], in assay [5] and in assay [6] was “inactive” in each case. Further, in assay [3], the Potency entry is “inactive and 68.6 µM (active)”.
Consider `CC(C)=CC1C(C(=O)OCc2cccc(Oc3ccccc3)c2)C1(C)C` (stereo not given), for which the Potency entry in assay [1], in [2], in assay [3], in [4], in [5] and in assay [6] was “inactive” each time.
Turning to `[Cl-].[Cl-].[Cl-].[Fe+3]`, the Potency result in assay [1], in [2], in assay [3], in [4], in assay [5] and in assay [6] was “inactive” in each case.
On to `CC(C)COC(=O)c1ccccc1C(=O)OCC(C)C`, for which the Potency result in assay [1], in [5] and in assay [6] was “inactive” throughout. Further, the results for the Potency in [2] and in assay [4] were 27.3 µM (active) and 48.6 µM (active), respectively.
`C[C@]12CC[C@H]3[C@@H](CCC4=CC(=O)CC[C@@H]43)[C@@H]1CC[C@@H]2O`: the Potency entry in assay [1], in [3], in assay [5] and in [6] was “inactive” throughout. The Potency in assay [2] is 26.6 µM (active).
Regarding `O=S(=O)(O)C(F)(F)C(F)(F)C(F)(F)C(F)(F)C(F)(F)C(F)(F)C(F)(F)C(F)(F)F`, the Potency entry in [1], in [5] and in [6] was “inactive” each time. In addition, the Potency result in assay [2] was “inactive and 54.5 µM (active)”; in assay [3], 61.1 µM (active) and 48.6 µM (active).
For the compound `Cc1ccc([N+](=O)[O-])cc1`, the Potency result in assay [1], in assay [2], in assay [3], in [4], in assay [5] and in assay [6] was “inactive” in each case.
Take `COP(=S)(OC)Oc1ccc(Sc2ccc(OP(=S)(OC)OC)cc2)cc1`: the Potency entry in [1], in assay [8] and in assay [6] was “inactive” throughout. Besides, the Potency was 29.8 µM (active) and 68.6 µM (active) in assay [2]; 54.9 µM (active) in assay [7]; 61.1 µM (active) in assay [10]. In addition, the activity change in [9] was -9.3% (inactive) and -9.83% (inactive).
In the case of `CCCCCCCCCc1ccc(O)cc1`, in assay [4], the Potency was 30.9 µM (active). Moreover, the Potency entry in [6] was “inactive”.
Turning to `COc1ccc(O)c(C(C)(C)C)c1`, the Potency entry in assay [1], in [2], in assay [3], in [4], in [5] and in [6] was “inactive” in each case.
Consider `CCCCCCCCCC(CC)c1ccc(S(=O)(=O)O)cc1` (stereo not given), for which the Potency entry in assay [2] was “inactive and 18.8 µM (active)”; in assay [4] it was “inactive and 30.6 µM (active) and 47.2 µM (active)”. The Potency result in assay [5] and in assay [6] was “inactive” in each case.
Take `C=C(C)C#N`: the Potency result in assay [1], in [2], in [3], in assay [4], in assay [5] and in assay [6] was “inactive” throughout.
Regarding `OC(c1ccc(Cl)cc1)(c1cncnc1)c1ccccc1Cl` (stereo not given), the Potency entry in [1] and in assay [6] was “inactive” throughout. Further, the Potency was 10.9 µM (active) in assay [2]; 35 µM (active) and 6.86 µM (active) in [3]; 49.4 µM (active) and 6.11 µM (active) in [4].
For the compound `CCCCCCCCCCCCCl`, the Potency entry in [1], in [2], in assay [3], in assay [4], in assay [5] and in [6] was “inactive” each time.
With `O=C1C(Cl)=C(Cl)C(=O)c2ccccc21`, the Potency was 21.9 µM (active) and 19.5 µM (active) in assay [1]; 2.18 µM (active) and 486 nM (active) in [2]; 972 nM (active) and 969 nM (active) in assay [3]; 2.18 µM (active) and 545 nM (active) in assay [4]; 4.91 µM (active) and 7.76 µM (active) in [5]. Besides, in assay [6], the Potency result is “inactive”.
For `O=[N+]([O-])c1ccc(Nc2ccccc2)cc1`, the Potency in assay [1] was 43.6 µM (active); in assay [2], 15.4 µM (active); in assay [3], 54.9 µM (active) and 13.7 µM (active); in [4] it was 30.9 µM (active) and 10.9 µM (active); in [5], 38.9 µM (active); in assay [6], 61.6 µM (active) and 61.1 µM (active).
`CSc1nc(NC(C)C)nc(NC(C)C)n1`: the Potency entry in [1], in [2], in assay [5] and in assay [6] was “inactive” in each case.
In the case of `Cc1cccc(N=Nc2ccc(N(C)C)cc2)c1`, the Potency result in assay [1], in assay [5] and in [6] was “inactive” throughout. For the same compound, the Potency result in assay [3] is “inactive and 27.3 µM (active)”; in assay [4], “inactive and 27.3 µM (active)”.
Consider `CC(C)(C#N)N=NC(C)(C)C#N`, for which the Potency result in [1], in assay [2], in assay [3], in assay [4], in assay [5] and in [6] was “inactive” throughout.
Regarding `O=C1Nc2ccc(Cl)cc2C(c2ccccc2)=NC1O` (stereo not given), the Potency entry in assay [1], in assay [5] and in assay [6] was “inactive” in each case.
On to `CCOC(=O)c1ccccc1N`, for which the Potency result in assay [1], in assay [2], in [3], in assay [4], in [5] and in assay [6] was “inactive” throughout.
Turning to `Cl`, the Potency entry in [1], in assay [4], in [5] and in assay [6] was “inactive” each time. The Potency entry in [2] was “inactive and 54.5 µM (active)”; in [3] it was “inactive and 48.6 µM (active)”.
